Measured values taken from PubChem BioAssay AID1159580 (chemical genetic matrix, 2015).
The campaign covered roughly 5,500 compounds. About 2,000 (36%) were called active. About 18% were inconclusive and are not listed. Cut-off read from the data, not from the text of the source: active = normalized growth mostly below about 0.91 (no sharp cut-off); inconclusive = no clear call, values can overlap the other calls; inactive = mostly above about 0.92. Some of the results follow.

Assay: chemical genetic growth profiling, strain panel (AID 1159580);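 note: tested at 20 µM; growth read once vehicle control cultures reached saturation at 30 °C; 1 = growth at the plate median or of vehicle wells; lower values mean less growth of the strain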
Conditions: growth OD

Measured: normalized growth

Cc1c(C(N)=O)cc([N+](=O)[O-])cc1[N+](=O)[O-]
inactive: S. cerevisiae deletion strains, locus YJR066W, strain TOR1, stronger effect = lower value 0.991 | S. cerevisiae deletion strains, locus YKL009W, strain mrt4, stronger effect = lower value 0.972 | S. cerevisiae deletion strains, locus YKL068W, stronger effect = lower value 0.982 | S. cerevisiae deletion strains, locus YKL085W, strain MDH1 (second series), stronger effect = lower value 1.02 | S. cerevisiae deletion strains, locus YKL085W, strain MDH1, stronger effect = lower value 1.02 | S. cerevisiae deletion strains, locus YKL160W, strain elf1, stronger effect = lower value 0.988 | S. cerevisiae deletion strains, locus YKL190W, strain CNB1, stronger effect = lower value 0.996 | S. cerevisiae deletion strains, locus YKR001C, strain vps1, stronger effect = lower value 0.993 | S. cerevisiae deletion strains, locus YKR026C, strain gcn3, stronger effect = lower value 1.02 | S. cerevisiae deletion strains, locus YKR091W, strain srl3, stronger effect = lower value 1.02 | S. cerevisiae deletion strains, locus YLL001W, strain dnm1, stronger effect = lower value 1.02 | S. cerevisiae deletion strains, locus YLL026W, stronger effect = lower value 1.02 | S. cerevisiae deletion strains, locus YLL041C, strain sdh2, stronger effect = lower value 1.02 | S. cerevisiae deletion strains, locus YLR027C, strain aat2, stronger effect = lower value 1.01 | S. cerevisiae deletion strains, locus YLR039C, strain RIC1, stronger effect = lower value 0.988 | S. cerevisiae deletion strains, locus YLR058C, strain SHM2, stronger effect = lower value 0.99 | S. cerevisiae deletion strains, locus YLR102C, strain apc9, stronger effect = lower value 0.97 | S. cerevisiae deletion strains, locus YLR113W, strain HOG1, stronger effect = lower value 1.07 | S. cerevisiae deletion strains, locus YLR221C, strain rsa3, stronger effect = lower value 1.03 | S. cerevisiae deletion strains, locus YLR258W, strain gsy2, stronger effect = lower value 1.04 | S. cerevisiae deletion strains, locus YLR262C, strain YPT6 (second series), stronger effect = lower value 1.02 | S. cerevisiae deletion strains, locus YLR262C, strain YPT6, stronger effect = lower value 1.01 | S. cerevisiae deletion strains, locus YLR268W, strain sec22, stronger effect = lower value 0.979 | S. cerevisiae deletion strains, locus YLR320W, strain mms22, stronger effect = lower value 1.05 | S. cerevisiae deletion strains, locus YLR330W, strain CHS5, stronger effect = lower value 0.994 | S. cerevisiae deletion strains, locus YLR342W, strain FKS1 (second series), stronger effect = lower value 0.984 | S. cerevisiae deletion strains, locus YLR342W, strain FKS1, stronger effect = lower value 1.02 | S. cerevisiae deletion strains, locus YLR357W, strain rsc2, stronger effect = lower value 0.999 | S. cerevisiae deletion strains, locus YLR370C, strain arc18, stronger effect = lower value 1.04 | S. cerevisiae deletion strains, locus YLR371W, strain rom2, stronger effect = lower value 0.963 | S. cerevisiae deletion strains, locus YLR384C, strain iki3, stronger effect = lower value 1.03 | S. cerevisiae deletion strains, locus YLR418C, strain cdc73, stronger effect = lower value 0.972 | S. cerevisiae deletion strains, locus YML016C, strain PPZ1, stronger effect = lower value 0.989 | S. cerevisiae deletion strains, locus YML032C, strain rad52, stronger effect = lower value 0.978 | S. cerevisiae deletion strains, locus YML120C, strain ndi1, stronger effect = lower value 1.03 | S. cerevisiae deletion strains, locus YML124C, strain tub3, stronger effect = lower value 0.979 | S. cerevisiae deletion strains, locus YMR058W, strain fet3, stronger effect = lower value 1.01 | S. cerevisiae deletion strains, locus YMR078C, strain ctf18, stronger effect = lower value 0.976 | S. cerevisiae deletion strains, locus YMR125W, strain sto1, stronger effect = lower value 0.962 | S. cerevisiae deletion strains, locus YMR129W, stronger effect = lower value 1.02 | S. cerevisiae deletion strains, locus YMR205C, strain PFK2, stronger effect = lower value 1 | S. cerevisiae deletion strains, locus YMR223W, strain ubp8, stronger effect = lower value 0.98 | S. cerevisiae deletion strains, locus YMR231W, strain pep5, stronger effect = lower value 1.03 | S. cerevisiae deletion strains, locus YMR263W, strain SAP30, stronger effect = lower value 0.997 | S. cerevisiae deletion strains, locus YMR307W, strain GAS1, stronger effect = lower value 1.02 | S. cerevisiae deletion strains, locus YNL067W, strain RPL9B, stronger effect = lower value 1.01 | S. cerevisiae deletion strains, locus YNL071W, strain lat1, stronger effect = lower value 1.02 | S. cerevisiae deletion strains, locus YNL128W, strain TEP1, stronger effect = lower value 0.965 | S. cerevisiae deletion strains, locus YNL183C, strain NPR1, stronger effect = lower value 0.98 | S. cerevisiae deletion strains, locus YNL209W, strain ssb2, stronger effect = lower value 1.02 | S. cerevisiae deletion strains, locus YNL233W, strain BNI4, stronger effect = lower value 1.01 | S. cerevisiae deletion strains, locus YNL248C, strain rpa49, stronger effect = lower value 0.923 | S. cerevisiae deletion strains, locus YNL250W, strain rad50, stronger effect = lower value 0.985 | S. cerevisiae deletion strains, locus YNL271C, strain bni1, stronger effect = lower value 0.97 | S. cerevisiae deletion strains, locus YNL298W, strain CLA4, stronger effect = lower value 0.975 | S. cerevisiae deletion strains, locus YNL307C, strain MCK1, stronger effect = lower value 0.978 | S. cerevisiae deletion strains, locus YNL322C, strain KRE1 (second series), stronger effect = lower value 1.03 | S. cerevisiae deletion strains, locus YNL322C, strain KRE1, stronger effect = lower value 0.991 | S. cerevisiae deletion strains, locus YNR049C, strain mso1, stronger effect = lower value 1.02 | S. cerevisiae deletion strains, locus YNR052C, strain pop2, stronger effect = lower value 0.966 | S. cerevisiae deletion strains, locus YOL006C, strain TOP1, stronger effect = lower value 0.984 | S. cerevisiae deletion strains, locus YOL012C, strain htz1 0.838 | S. cerevisiae deletion strains, locus YOL147C, strain pex11, stronger effect = lower value 0.978 | S. cerevisiae deletion strains, locus YOR001W, strain rrp6, stronger effect = lower value 1.03 | S. cerevisiae deletion strains, locus YOR061W, strain CKA2, stronger effect = lower value 0.99 | S. cerevisiae deletion strains, locus YOR069W, strain VPS5, stronger effect = lower value 0.981 | S. cerevisiae deletion strains, locus YOR070C, strain gyp1, stronger effect = lower value 1.02 | S. cerevisiae deletion strains, locus YOR080W, strain dia2, stronger effect = lower value 1.03 | S. cerevisiae deletion strains, locus YOR083W, strain WHI5, stronger effect = lower value 0.985 | S. cerevisiae deletion strains, locus YOR106W, strain vam3, stronger effect = lower value 0.981 | S. cerevisiae deletion strains, locus YOR136W, strain idh2, stronger effect = lower value 0.976 | S. cerevisiae deletion strains, locus YOR144C, strain elg1, stronger effect = lower value 0.978 | S. cerevisiae deletion strains, locus YOR184W, strain ser1, stronger effect = lower value 0.986 | S. cerevisiae deletion strains, locus YOR231W, strain MKK1, stronger effect = lower value 1.05 | S. cerevisiae deletion strains, locus YOR265W, strain rbl2, stronger effect = lower value 1.01 | S. cerevisiae deletion strains, locus YOR270C, strain vph1, stronger effect = lower value 1.01 | S. cerevisiae deletion strains, locus YOR290C, strain snf2, stronger effect = lower value 1.03 | S. cerevisiae deletion strains, locus YOR316C, strain cot1, stronger effect = lower value 0.965 | S. cerevisiae deletion strains, locus YPL051W, strain arl3, stronger effect = lower value 1.01 | S. cerevisiae deletion strains, locus YPL078C, strain atp4, stronger effect = lower value 0.974 | S. cerevisiae deletion strains, locus YPL106C, strain sse1, stronger effect = lower value 1.06 | S. cerevisiae deletion strains, locus YPL240C, strain hsp82, stronger effect = lower value 1.02 | S. cerevisiae deletion strains, locus YPL241C, strain CIN2, stronger effect = lower value 0.991 | S. cerevisiae deletion strains, locus YPL256C, strain CLN2, stronger effect = lower value 1.05 | S. cerevisiae deletion strains, locus YPR119W, strain clb2, stronger effect = lower value 0.982 | S. cerevisiae deletion strains, locus YPR141C, strain kar3, stronger effect = lower value 0.974 | S. cerevisiae deletion strains, locus YPR163C, strain tif3, stronger effect = lower value 0.975 | S. cerevisiae deletion strains, locus YPR167C, strain met16, stronger effect = lower value 0.981 | S. cerevisiae deletion strains, strain wtn01, stronger effect = lower value 0.971 | S. cerevisiae strains, strain wild type, stronger effect = lower value 0.996
